Screening data as filed in PubChem BioAssay.
HCMV antiviral = human cytomegalovirus inhibition. HFF cells, HCMV-luciferase reporter, 72 h; stronger effect = lower value. activity change, negative = inhibition, % at 57.5 µM. actives 4.5% (n = 410,000). AID 1259415; in the data active = activity change below about -60%; inconclusive = no clear call, values can overlap the other calls; inactive = above about -39%; also: % is scaled to controls: 0 for no effect and ±100 for the full control effect
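Luciferase read-out from HCMV-luciferase-infected HFFs (MOI 1 PFU/cell) 72 h post infection at 37C; compounds added after 16 h cell attachment; activity normalized between buffer-only basal and Salinomycin (10uM) inhibitor controls.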
CHX counter = counter-screen for Shiga toxin inhibitors: cycloheximide protein synthesis inhibition; max response, %; actives 12% (n = 300,000); cell reporter, cycloheximide protein synthesis inhibition counterscreen; in the data active = max response mostly above about 13%, no sharp cut-off; inactive = mostly below about 14%; also: read at 38.3 µM for the half of the compounds with a filed dose; 0% is about no effect
Shiga inhibitor = blocks Shiga toxin action in Vero cells; actives 9.2% (n = 290,000); inhibition, % at 38.7 µM; Vero cells, Shiga toxin protein synthesis inhibition reporter; in the data active = inhibition mostly above about 28%, no sharp cut-off; inactive = mostly below about 43%; also: 0% is about no effect
HCV inh = blocks hepatitis C virus; actives 3.4% (n = 340,000); Huh7.5.1 HCVcc-Cre infection, luciferase reporter, 44 h; Potency, µM (titrated, usually from 41.8 µM), without a hit: at the top dose activity change, negative = inhibition, most hits filed as inhibitors; AID 651820; also: potency is read from the fitted curve at half-maximal effect; % is scaled to controls: 0 for no effect and ±100 for the full control effect
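Seed cells (1,000/well) for 4 h; treat with compound and infect with HCVcc-Cre, moi about 0.5. Incubate 44 h, then detect luciferase activity.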
Pf growth 48h = inhibits P. falciparum growth in the first generation, 48 h. Potency, µM (highest dose often 28.7 µM), for inactives: top-dose activity change, negative = inhibition, hits mostly inhibitors. P. falciparum luciferase growth in erythrocytes, 48 h. actives 5.9% (n = 310,000). AID 504832; also: potency is read from the fitted curve at half-maximal effect; % is scaled to controls: 0 for no effect and ±100 for the full control effect
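Luciferase-expressing P. falciparum in infected erythrocytes (2% hematocrit, 0.1% parasitemia final) in RPMI 1640/0.5% Albumax were exposed to compound for 48 hours at 37 C, 5% CO2; growth read as luminescence.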
Pf growth 96h = P. falciparum growth inhibition at 96 hour, primary screen for plastid delayed-death inhibitors; AID 504834; actives 6.9% (n = 320,000); Potency, µM (doses to about 28.7 µM), inactives show top-dose activity change, negative = inhibition, hits mostly inhibitors; P. falciparum luciferase reporter growth, 96 h; also: potency is read from the fitted curve at half-maximal effect; % is scaled to controls: 0 for no effect and ±100 for the full control effect
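Infected RBCs, 2% Hct / 0.05% parasitemia final; luciferase-reporter P. falciparum; cpd 96 h, 37 C, 5% CO2; luciferase detection reagent; luminescence.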
* = called active by the depositor. In the library only some 21% were active in any assay of this set; here they are far more common. Unless noted, calls follow the shape of the dose curve; as a rule, active = well fitted inhibition curve with a large enough effect; inconclusive = small, poorly fitted or top-dose-only effect, or another doubt; inactive = no such curve, though single readings can be large or run the other way.

How did COc1cccc(CNC(=O)CN2C(=O)COc3ccc(S(=O)(=O)N4CCCCC4)cc32)c1 do in these assays?
HCMV antiviral: 9.3; CHX counter: -2.1; Shiga inhibitor: 10.7; HCV inh: 8.1%; Pf growth 48h: -29.6%; Pf growth 96h: inconclusive

What do the screens show for `CC(=O)N1CCc2cc(CNS(=O)(=O)c3ccccc3C(F)(F)F)ccc21`?
HCMV antiviral: -92.8*

Results for CC(C)C[C@H](NC(=O)c1nc[nH]c1C(=O)NCCCCCNC(=O)OC(C)(C)C)C(=O)OCc1ccccc1 ?
HCMV antiviral: 7.7; CHX counter: 6.6; Shiga inhibitor: -9.5; HCV inh: 57.3%; Pf growth 48h: inconclusive; Pf growth 96h: 9.28µM*

What do the screens show for `CCCCCCn1c(N)c(C(=O)NCCN2CCOCC2)c2nc3ccccc3nc21`?
HCMV antiviral: -19.5; CHX counter: -3.1; Shiga inhibitor: -4.5; HCV inh: inconclusive; Pf growth 48h: 9.28µM*; Pf growth 96h: inconclusive

Results for O=S(=O)(c1ccc2ccccc2c1)N1CCC(c2nc(-c3ccncc3)no2)CC1 ?
HCMV antiviral: -73.4*; CHX counter: -2.1; Shiga inhibitor: -1.4; HCV inh: 8.91µM*; Pf growth 48h: 13.1µM*; Pf growth 96h: inconclusive

What do the screens show for `COc1cc(OC)c(OC)cc1CNC(=O)c1ccc(S(=O)(=O)N2CC(C)OC(C)C2)cc1` (stereo not given)?
HCMV antiviral: -3.2; HCV inh: 8.7%; Pf growth 48h: inconclusive; Pf growth 96h: 10.4µM*

Results for COc1ccc(Cl)cc1NC(=O)CSc1nnc2[nH]c(=O)cc(C)n12 ?
HCMV antiviral: 16.8

What do the screens show for `O=C(c1ccc(Cl)cc1)c1cccc(O)c1`?
HCMV antiviral: 9.9; HCV inh: 5.1%

What do the screens show for `Cc1nc2nc(C)c(NS(=O)(=O)c3ccc(Cl)s3)c(=O)n2[nH]1`?
HCMV antiviral: -14.6; CHX counter: -4.8; Shiga inhibitor: -8.9; HCV inh: 7.0%; Pf growth 48h: 36.8%; Pf growth 96h: -0.3%

Results for CCc1nn(CC(=O)N2CCN(c3cccc(Cl)c3)CC2)c(=O)c2cc3sccc3n12 ?
HCMV antiviral: 82.9

How did O=C(NC1CCCC1)C1CCCN1C(=O)Oc1ccccc1 (stereo not given) do in these assays?
HCMV antiviral: -4.8; CHX counter: 8.7; Shiga inhibitor: 17.2; HCV inh: 16.7%; Pf growth 48h: -6.4%; Pf growth 96h: 57.7%

How did O=C(Nc1ccc2c(c1)OCCO2)NC1(C(F)(F)F)Oc2ccccc2O1 do in these assays?
HCMV antiviral: inconclusive; CHX counter: 92.2*; Shiga inhibitor: 88.7*; HCV inh: -22.9%; Pf growth 96h: 162.6%

What do the screens show for `O=C(N/N=C/c1cccs1)c1ccc2ncccc2c1`?
HCMV antiviral: -38.2; CHX counter: 17.6; Shiga inhibitor: 46.3*; HCV inh: -9.2%; Pf growth 48h: -6.3%; Pf growth 96h: 0.5%

How did CCCCOc1ccc(C(=O)Nc2cccc(-n3cnnn3)c2)cc1OC do in these assays?
HCMV antiviral: inconclusive; CHX counter: 1.2; Shiga inhibitor: 14.2; HCV inh: inconclusive; Pf growth 48h: inconclusive; Pf growth 96h: 9.28µM*

Results for CN(C)c1ccc(NC(=O)c2cccc(C(=O)Nc3ccc(N(C)C)cc3)n2)cc1 ?
HCMV antiviral: -30.5; CHX counter: 48.7*; Shiga inhibitor: active; HCV inh: inconclusive; Pf growth 48h: inconclusive; Pf growth 96h: 8.28µM*

What do the screens show for `Cc1ccc(Nc2nnc(SCC(=O)NC(Cc3c[nH]c4ccccc34)C(=O)O)s2)cc1` (stereo not given)?
HCMV antiviral: -29.6; CHX counter: -5.8; Shiga inhibitor: 22.1; HCV inh: 21.3%; Pf growth 48h: 42.7%; Pf growth 96h: 37.9%

Results for C/C(=C\C(=O)c1ccc(Br)cc1)NCc1ccc(C)cc1 ?
HCMV antiviral: inconclusive; CHX counter: 5.8; Shiga inhibitor: -6.4; HCV inh: -21.0%; Pf growth 96h: 24.9%

How did O=C(O)/C=C/C(=O)NNC(=O)c1ccc(Cl)cc1Cl do in these assays?
HCMV antiviral: -22.8; CHX counter: 27.0*; Shiga inhibitor: 58.4*; HCV inh: 12.1%; Pf growth 48h: inconclusive; Pf growth 96h: -0.4%

Results for Cc1cc(NC(=O)Cn2c(=O)c3c(ncn3CCC(C)C)n(Cc3ccccc3)c2=O)no1 ?
HCMV antiviral: 37.5; CHX counter: 2.9; Shiga inhibitor: -11.3; HCV inh: -8.0%; Pf growth 48h: 3.29µM*; Pf growth 96h: 6.4%

What do the screens show for `CCS(=O)(=O)N1Cc2ccccc2CC1C(=O)Nc1ccc(F)c(F)c1` (stereo not given)?
HCMV antiviral: 24.4; CHX counter: 37.0*; Shiga inhibitor: 81.8*; HCV inh: 12.9%; Pf growth 48h: 27.3%; Pf growth 96h: 51.5%

What do the screens show for `Cc1ccc(S(=O)(=O)Oc2ccccc2[N+](=O)[O-])cc1`?
HCMV antiviral: inconclusive; HCV inh: 3.8%

Results for COC(=O)CCCCC(=O)OC ?
HCMV antiviral: -0.1; HCV inh: -9.5%; Pf growth 48h: 37.8%; Pf growth 96h: 60.7%

What do the screens show for `Cc1ccc(NC(=O)Nc2cccc3ccccc23)cc1`?
HCMV antiviral: -12.1; CHX counter: 9.0; Shiga inhibitor: -10.5; HCV inh: 6.7%; Pf growth 48h: 37.3%; Pf growth 96h: 6.6%

Results for CCCCNS(=O)(=O)c1ccc2nc(-c3cccnc3)cc(C(=O)NCCCN(CC)CC)c2c1 ?
CHX counter: -3.1; Shiga inhibitor: 10.5; Pf growth 48h: 11.7µM*; Pf growth 96h: inconclusive

What do the screens show for `Cc1nc(-c2ccccn2)sc1C(=O)Nc1ccc(Cl)c(Cl)c1`?
HCMV antiviral: 36.3; CHX counter: 25.9*; Shiga inhibitor: 128.3*; HCV inh: inconclusive; Pf growth 48h: 17.3%; Pf growth 96h: 36.9%

How did CNC(=O)CSc1nc2cc(S(=O)(=O)Nc3ccccc3OC)ccc2o1 do in these assays?
HCMV antiviral: -25.2; CHX counter: -3.6; Shiga inhibitor: -8.9; HCV inh: 15.0%; Pf growth 48h: 14.6%; Pf growth 96h: -16.5%
